Assay results as given in PubChem BioAssay (NCI).
Compounds without any hit were thinned out: in the full panel of roughly 83,000, 20% have a hit.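 48-hour exposure, single concentration, 96-well plates; percent growth endpoint where 0 means no net growth. Active: below 10.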 Values without a mark were called inactive. Activity calls are given as the source filed them.

Experiments:
Assay in all cases: NCI-60 one-dose screen, 48 h (100 = growth as untreated, 0 = no growth, -100 = all killed)
Settings in all cases: 10 µM unless noted
[1] = test system: SR leukemia
[2] = test system: RPMI-8226 leukemia
[3] = test system: OVCAR-8 ovarian
[4] = test system: OVCAR-5 ovarian
[5] = test system: OVCAR-4 ovarian
[6] = test system: SK-OV-3 ovarian
[7] = test system: IGROV1 ovarian
[8] = test system: OVCAR-3 ovarian
[9] = test system: HS 578T breast
[10] = test system: NCI/ADR-RES ovarian
[11] = test system: T-47D breast
[12] = test system: BT-549 breast
[13] = test system: MDA-MB-435 melanoma
[14] = test system: SW-620 colon
[15] = test system: HCT-116 colon
[16] = test system: HCC-2998 colon
[17] = test system: KM12 colon
[18] = test system: MCF7 breast

Compound | growth [1] | growth [2] | growth [3] | growth [4] | growth [5] | growth [6] | growth [7] | growth [8] | growth [9] | growth [10] | growth [11] | growth [12] | growth [13] | growth [14] | growth [15] | growth [16] | growth [17] | growth [18]
O=c1nc(-c2ccccc2)c2cc(-c3ccc(N4CCOCC4)cc3)ccc2[nH]1 | 71.2% | 51.3% | 82% | 99.5% | 91% | 77.1% | 81.6% | 97.1% | 84% | 95.3% | 52.4% | 88% | 76.6% | 86.8% | 74.3% | 98% | 85.7% | 
O=C(CSc1nc2c(n1Nc1ccccc1)-c1ccccc1SC2)Nc1nccs1 | 82.7% | 90.7% | 97.3% | 103% | 102% | 109% | 91.4% | 98.6% | 93.5% | 90.4% | 97.6% | 127% | 103% | 97.5% |  |  | 102% | 96.3%
CCOC(=O)N1C2CCC(C2)N1C(=O)OCC | 101% | 101% | 101% | 100% | 95.3% | 104% | 108% | 113% | 111% | 108% | 108% | 101% | 113% | 105% | 103% | 104% | 112% | 
O=C(CC(=O)C(F)(F)C(F)(F)C(F)(F)F)c1cc2ccccc2o1 | 101% | 109% | 102% | 103% | 98.6% | 105% | 110% | 106% | 103% | 102% | 96% | 111% | 104% | 97.6% | 102% | 113% | 104% | 
CCN(C(=O)CCl)C(C)(C)C(SSSC(c1ccc(Cl)cc1)C(C)(C)N(CC)C(=O)CCl)c1ccc(Cl)cc1 (stereo not drawn) | 17.6% | 51.7% | 77.9% | 107% | 49.3% | 87.5% | 74.3% | 72.3% | 92.5% | 89.8% | 87.1% | 85.8% | 36.4% | 72.6% | 48% | 85.6% | 85.6% | 
Nc1ccc(C2=NNC(=O)Cc3cc4c(cc32)OCCO4)cc1Cl | 19.6% | 56.2% | 60.1% | 69.7% | 87.8% | 57.1% | 40.8% | -14.1% (active) | 62.2% | 12% | 44.2% | 48.5% | -19.2% (active) | 18.7% | 20.1% | 61.9% | 16% | 
Cc1cccc(N=NC(=S)NNc2cccc(C)c2)c1 | 107% | 96.4% | 108% | 111% | 101% | 105% | 92.4% | 139% | 116% | 113% | 97.6% | 134% | 112% | 107% | 109% | 104% | 124% | 
C=C(C)[C@@H]1CC[C@]2(C(=O)O)CC[C@]3(C)[C@H](CC[C@@H]4[C@@]5(C)C[C@@H](CC#Cc6ccc(C(C)=O)s6)[C@H](O)C(C)(C)[C@@H]5CC[C@]43C)[C@@H]12 | 78.3% | 40% | 38.4% | 98% | 33.6% | 27.7% | 89.1% | 58.4% | 73.1% | 76.3% | 51.5% | 53.1% | 81.5% | 59.8% | 26% | 62.9% | 18.1% | 
COc1ccc(CNc2c3ccccc3nc3ccccc23)cc1F | 4.85% (active) | -5.78% (active) | 29.4% | 36.9% | 26.1% | 48.1% | 15.8% | 52.2% | 45.5% | 20.8% | 35% | 49.5% | 7.6% (active) |  | 12.3% | 5.83% (active) | 32.8% | 2.34% (active)
CC(C)(C)[Si](C)(C)OC1[C@@H](O[Si](C)(C)C(C)(C)C)[C@@H](CNC(=O)NC(=O)NC(=O)CCl)O[C@H]1n1cnc2c(NC(=O)Nc3ccccc3)ncnc21 (stereo partly drawn) | -10.7% (active) | 46.8% | 25.1% | 74.1% | 58.1% | 97.3% | -51.8% (active) | -6.77% (active) | 74.3% | 50.4% | 77% | 71.7% | 76.3% | 85.4% | 17.6% | 75.5% |  | 
NC(N)=NC1CCCCC1 | 92.6% | 85.6% | 98.5% | 109% | 105% | 107% | 107% | -50.3% (active) | 107% | 98% | 103% | 105% | 104% | 100% | 98.6% | 104% | -69% (active) | 
COc1cc(/C=C/c2cc(/C=C/c3ccc(O)c(OC)c3)n(C(=O)Nc3ccc(F)c(Cl)c3)n2)ccc1O | 1.44% (active) | -11.3% (active) | -44% (active) | 0.879% (active) | 9.26% (active) | -31.2% (active) | 4.57% (active) | -26.4% (active) | -12.9% (active) | 12% | 2.29% (active) | -24.2% (active) | -25.9% (active) | 2.03% (active) | 2.15% (active) | 9.75% (active) | 0.0776% (active) | 
C[Si](C)(C)C(c1ccccc1)c1ccccc1 | 86.8% | 91.6% | 102% | 110% | 109% | 98.4% | 97.1% | 113% | 98.9% | 98.9% | 91.4% | 108% | 92.1% | 101% | 97.7% | 97.2% | 107% | 
Cc1ccsc1C(=O)CC(=O)C(F)(F)C(F)(F)C(F)(F)F | 108% | 101% | 102% | 97.4% | 98.6% | 103% | 114% | 110% | 110% | 107% | 101% | 125% | 105% |  | 109% | 111% | 107% | 96.6%
COc1cc(-c2nc(-c3ccc(-c4nc5ccc(F)cc5[nH]4)cc3)no2)cc(OC)c1OC | 32.5% | -15.3% (active) | 5.86% (active) | 72.9% | 30.9% | 85.5% | 47.3% | 36.6% | 30.5% | 13.3% | 8.56% (active) | 35.7% | 46.8% | 55.3% | 28.2% | 81.5% | 11.5% | 
CCOC(=O)Nc1ccc2nc(Sc3ccc(Cl)cc3)sc2c1 | 9.2% (active) | 21.5% | 44.6% | 85.9% | 50.3% | 22.5% | 43.4% | 0.656% (active) | 50.8% | 14% | 36.4% | 58.5% | 1.41% (active) | 29% | 30.5% | 57.1% | 26.9% | 
c1ccc2c(N=NSc3ncnc4nc[nH]c34)c3ccccc3nc2c1 | -28.1% (active) | -1.28% (active) | -25.7% (active) | -9.11% (active) | -8.92% (active) | -14.2% (active) | 6.28% (active) | 5.13% (active) | 53.6% | -33.4% (active) | -23.7% (active) | 27.9% | 5.09% (active) |  | -33.7% (active) | 6.89% (active) | 9.38% (active) | -27.7% (active)
CC(C)(C)c1ccc(OC(=O)Nc2ccccc2)cc1 | 76.3% | 105% | 105% | 106% | 113% | 110% | 107% | 105% | 103% | 106% | 99.7% | 87.5% | 107% | 106% |  |  | 104% | 110%
